Test results as given in PubChem BioAssay (Tox21).
Records with an inconclusive call do not appear. Activity calls are given as the source filed them. Calls follow the shape of the dose curve; as a rule, active = well fitted inhibition curve with a large enough effect in the repeat runs; inconclusive = weak or mixed curves; inactive = no such curve, though single readings can be large or run the other way.

Test: qHTS assay to identify small molecule antagonists of the thyroid receptor (TR) signaling pathway (AID 743065); also: nearly all actives have a fitted effect of over 55% in size
Conditions: GH3.TRE-Luc, T3-stimulated luciferase inhibition, 23.5 h; series mostly up to 70.3 µM; activity, negative = inhibition: at the top concentration
Text: U.S. Tox21 Program National Center for Advancing Translational Sciences [NCATS] NIH Chemical Genomics Center [NCGC] U.S. Environmental Protection Agency [EPA] National Institutes of Environmental Health Sciences [NIEHS] National Toxicology Program [NTP] U.S. Food and Drug Administration [FDA] Tox21 Assay Overview: Thyroid receptor (TR), a nuclear hormone receptor, plays an important role in development, proliferation, differentiation, metabolism, brain function, and cardiovascular system. […] To profile the Tox21 10K compound library in TR signaling, a cell-based GH3-TRE-Luc assay (GH3.TRE-Luc cell line, developed by the laboratory of Dr. Albertinka J. Murk, Wageningen University) was used to measure the inhibition of TR. GH3 (rat pituitary tumor) cells stably expressing a TR activity sensor consisting of two TR response elements and a luciferase reporter gene.
Tox21 Assay Protocol Summary: GH3.TRE-Luc cells were dispensed at 1500 cells/4 uL/well into 1536-well white solid bottom plates using a Multidrop Combi dispenser (Thermo Fisher Scientific Inc., Waltham, MA). After the assay plates were incubated at 37 C for 4 hours, 23 nL of library compound or DMSO controls was transferred to the assay plates by a pintool station (Kalypsys, San Diego, CA), followed by addition of 1 ul of T3 (1 nM, final concentration in the wells) to stimulate TR transactivation. The assay plates were incubated at 37 C for 23.5 h, and then 1 uL of CellTiter-Fluor reagent (Promega, Madision, WI) of measuring cytotoxicity was added to each well using a Bioraptr Flying Reagent Dispenser (FRD) workstation (Beckman Coulter, Indianapolis, IN, USA). The plates were incubated at 37 C and 5% CO2 for additional 30 min, and fluorescence intensity was measured by a ViewLux plate reader (PerkinElmer, Shelton, CT). For measuring luciferase reporter gene activity, 4 uL of ONE-Glo Luciferase Assay reagent (Promega) was added to each well using a Bioraptr FRD (Beckman Coulter), followed by 30 min incubation at room temperature. The luminescence intensity of plates was recorded by a ViewLux plate reader (PerkinElmer, Shelton, CT).
% is scaled to controls: 0 for no effect and ±100 for the full control effect; potency is read from the fitted curve at half-maximal effect.

Q: Which “activity, negative = inhibition” value does the source give for `CCn1cc(C(=O)O)c(=O)c2cc(F)c(N3CCNCC3)nc21` here?
A: -5.68% [at 32.5 µM] (inactive)

Q: With `CC[C@@H]([C@H](C)O)n1ncn(-c2ccc(N3CCN(c4ccc(OC[C@@H]5CO[C@@](Cn6cncn6)(c6ccc(F)cc6F)C5)cc4)CC3)cc2)c1=O` as the molecule, how does the Potency read?
A: 26.6 µM (active)

Q: With `COCC(O)CO` (stereo not given) as the molecule, how does the “activity, negative = inhibition” value read?
A: -3.38% [at 95 µM] (inactive)

Q: For `CC1(C)O[C@@H]2C[C@H]3[C@@H]4CCC5=CC(=O)C=C[C@]5(C)[C@H]4[C@@H](O)C[C@]3(C)[C@]2(C(=O)CO)O1`, which “activity, negative = inhibition” value is on record?
A: -7.61% (inactive)

Q: For `Nc1ccc(S(=O)(=O)O)c(N)c1`, which “activity, negative = inhibition” value is on record?
A: -2.95% (inactive)

Q: With `Oc1cc(O)c(Cl)cc1Cl` as the molecule, how does the “activity, negative = inhibition” value read?
A: -4.2% [at 95 µM] (inactive)

Q: For `O=S1OCCO1`, which “activity, negative = inhibition” value is on record?
A: -0.332% [at 95 µM] (inactive)

Q: With `Cc1oc(C)c(C(=O)Nc2ccccc2)c1C` as the molecule, how does the Potency read?
A: 24.3 µM (active)

Q: With `O=C(O)c1cccnc1C(=O)O` as the molecule, how does the “activity, negative = inhibition” value read?
A: 3.56% (inactive)

Q: For `CC1=CC(O)CC(C)(C)C1` (stereo not given), which “activity, negative = inhibition” value is on record?
A: -0.0302% (inactive)

Q: With `O=C(O)Cc1ccc(-c2ccccc2)cc1` as the molecule, how does the “activity, negative = inhibition” value read?
A: -1.59% [at 32.5 µM] (inactive)

Q: Which “activity, negative = inhibition” value does the source give for `CCCCCCCC/C=C\CCCCCCCC(=O)OC` here?
A: 16.2% (inactive)

Q: For `CCC(=O)OC/C=C/c1ccccc1`, which “activity, negative = inhibition” value is on record?
A: 13.3% (inactive)

Q: Which “activity, negative = inhibition” value does the source give for `CCCCC(CC)CNCC(CC)CCCC` (stereo not given) here?
A: 8.39% (inactive)

Q: Which Potency does the source give for `CNCCCC1c2ccccc2C=Cc2ccccc21` here?
A: 11.4 µM (active)

Q: With `NC(=O)Nc1ccc(Cl)cc1` as the molecule, how does the “activity, negative = inhibition” value read?
A: 9.01% (inactive)

Q: For `Nc1nc(Cl)nc2c1ncn2[C@@H]1O[C@H](CO)[C@@H](O)[C@@H]1F`, which Potency is on record?
A: 0.133 µM (active)

Q: Which Potency does the source give for `O=C(N[C@@H](c1ccccc1)[C@@H]1CCCCN1)c1cccc(C(F)(F)F)c1Cl` here?
A: 27.3 µM (active)

Q: With `OCCSc1ccccc1` as the molecule, how does the “activity, negative = inhibition” value read?
A: 0.0245% (inactive)

Q: Which “activity, negative = inhibition” value does the source give for `CCC(C(=O)OCCOCCN(CC)CC)c1ccccc1` (stereo not given) here?
A: -6.08% (inactive)

Q: For `C[Si]1(C)O[Si](C)(C)O[Si](C)(C)O1`, which “activity, negative = inhibition” value is on record?
A: 0.861% (inactive)

Q: For `CC(C)(C)C(=O)C(Oc1ccc(Cl)cc1)n1ccnc1` (stereo not given), which “activity, negative = inhibition” value is on record?
A: -19.1% (inactive)

Q: Which “activity, negative = inhibition” value does the source give for `CCOC(=O)CC(=O)C(=O)OCC` here?
A: 21.8% (inactive)

Q: For `Cc1nccn1-c1ccc(Sc2cccc(C3(C(N)=O)CCOCC3)c2)cc1`, which Potency is on record?
A: 4.86 µM (active)

Q: Which “activity, negative = inhibition” value does the source give for `CCCCCCCCCOC(C)=O` here?
A: 0.663% (inactive)

Q: Which “activity, negative = inhibition” value does the source give for `Cc1ccc(S(=O)(=O)NC2CCCCC2)cc1` here?
A: -28.2% (inactive)

Q: Which “activity, negative = inhibition” value does the source give for `Nc1ccc(Cl)cc1[N+](=O)[O-]` here?
A: 45.6% (inactive)

Q: With `Oc1ccc(Nc2ccccc2)cc1` as the molecule, how does the Potency read?
A: 43.3 µM (active)

Q: With `Cc1cc(O)c(C(C)C)cc1Cl` as the molecule, how does the “activity, negative = inhibition” value read?
A: -0.229% (inactive)

Q: Which “activity, negative = inhibition” value does the source give for `CC1=C(/C=C/C(C)=C\C=C\C(C)=C\C(=O)O)C(C)(C)CCC1` here?
A: -18.7% (inactive)

Q: For `CCOC(=O)[C@@H](C)Oc1ccc(Oc2nc3ccc(Cl)cc3o2)cc1`, which “activity, negative = inhibition” value is on record?
A: -17.1% (inactive)

Q: For `CCCCCCCCCCCC[N+](C)(C)CC(=O)[O-]`, which Potency is on record?
A: 54.5 µM (active)

Q: With `Fc1ccccc1[C@@H](F)COC1CCC(Nc2ncnc3[nH]ncc23)CC1` (stereo not given in full) as the molecule, how does the Potency read?
A: 48.6 µM (active)

Q: Which “activity, negative = inhibition” value does the source give for `CCCCCCOC(=O)C(C)C` here?
A: 0.0363% (inactive)

Q: Which “activity, negative = inhibition” value does the source give for `O=Cc1c(Cl)cccc1Cl` here?
A: 8.99% [at 95 µM] (inactive)

Q: For `CCCCCCCCCCCCCCCCBr`, which “activity, negative = inhibition” value is on record?
A: 11.9% [at 32.5 µM] (inactive)

Q: Which “activity, negative = inhibition” value does the source give for `CCOC(=O)C(C)Oc1ccc(Oc2nc3ccc(Cl)cc3o2)cc1` (stereo not given) here?
A: -7.47% (inactive)

Q: With `CN1CCN(CCCN2c3ccccc3Sc3ccc(S(=O)(=O)N(C)C)cc32)CC1` as the molecule, how does the Potency read?
A: 11.4 µM (active)

Q: Which “activity, negative = inhibition” value does the source give for `C=CC(C)(O)CCCC(C)CCCC(C)CCCC(C)C` (stereo not given) here?
A: 71.5% (inactive)

Q: For `CO[Si](C)(OC)OC`, which “activity, negative = inhibition” value is on record?
A: 0% (inactive)
